DT40 TDP1 no CPT: qHTS for Inhibitors of human tyrosyl-DNA phosphodiesterase 1 (TDP1): qHTS in cells in absence of CPT | Potency, µM (series often up to 46.2 µM), for the others: at the top dose activity change, negative = growth inhibition, most hits filed as inhibitors | hit rate 15% among 420,000 | AID 686978, 2013 | DT40 Tdp1-/- hTDP1 cells, no CPT, ATP luminescence, 48 h; further: potency means the concentration at half of the fitted maximal effect; on the % scale 0 is the no-effect control and ±100 the full control effect; nearly all actives have a fitted effect of over 55% in size
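Chicken DT40 Tdp1-/- cells complemented with human TDP1, screened without camptothecin (DMSO vehicle only), 400 cells/well. Compounds pin-transferred, cells incubated at 37 °C for at least 48 hr. Growth read as ATP-dependent luminescence (CellTiter-Glo, 30 min at RT).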
DT40 TDP1 CPT: growth inhibition of DT40 Tdp1-/-;hTDP1 cells with camptothecin (screen for TDP1 inhibitors). chicken DT40 Tdp1-/-;hTDP1 cells + 20 nM CPT, ATP luminescence, 48 h. Potency, µM (series often up to 46.2 µM), for inactives: at the top dose activity change, negative = growth inhibition, actives largely listed as inhibitors. hit rate 12% among 420,000. AID 686979; further: potency means the concentration at half of the fitted maximal effect; on the % scale 0 is the no-effect control and ±100 the full control effect; nearly all actives have a fitted effect of over 55% in size
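Chicken DT40 Tdp1-/- cells stably complemented with human TDP1 were seeded at 400 cells/well in medium containing 20 nM camptothecin, exposed to pin-transferred compounds, and grown at 37 °C for at least 48 hr. Viability was read as ATP luminescence.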
HepG2 tox: counter-screen for TGF-b inhibitors: cytotoxicity in HepG2 cells. Potency, µM (series often up to 46.1 µM), without a hit: at the highest dose activity change, negative = cytotoxicity, usual class: cytotoxic. HepG2 CAGA-GFP viability, ATP luminescence, 18 h. hit rate 0.76% among 410,000. AID 588856; further: potency means the concentration at half of the fitted maximal effect
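CellTiter-Glo luminescence gave cytotoxicity after 18 hours at 37 degrees C. The cells were HepG2 CAGA-GFP in 1% FBS DMEM, stimulated with 500 pg/mL TGF-beta after compound addition. %Activity was normalised to no-cell wells (complete cell-killing) and DMSO (no toxicity), and curves were fitted and classified.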
TDP1 block: inhibitors of human tyrosyl-DNA phosphodiesterase TDP1; Q9NUW8; hit rate 0.28% among 350,000; recombinant TDP1, AlphaScreen DNA substrate cleavage; Potency, µM (titrated, usually from 130 µM), inactives show top-dose activity change, negative = inhibition, usual class: inhibitors; further: potency means the concentration at half of the fitted maximal effect; on the % scale 0 is the no-effect control and ±100 the full control effect; nearly all actives have a fitted effect of over 40% in size
Target sequence (Q9NUW8 whole entry, looked up): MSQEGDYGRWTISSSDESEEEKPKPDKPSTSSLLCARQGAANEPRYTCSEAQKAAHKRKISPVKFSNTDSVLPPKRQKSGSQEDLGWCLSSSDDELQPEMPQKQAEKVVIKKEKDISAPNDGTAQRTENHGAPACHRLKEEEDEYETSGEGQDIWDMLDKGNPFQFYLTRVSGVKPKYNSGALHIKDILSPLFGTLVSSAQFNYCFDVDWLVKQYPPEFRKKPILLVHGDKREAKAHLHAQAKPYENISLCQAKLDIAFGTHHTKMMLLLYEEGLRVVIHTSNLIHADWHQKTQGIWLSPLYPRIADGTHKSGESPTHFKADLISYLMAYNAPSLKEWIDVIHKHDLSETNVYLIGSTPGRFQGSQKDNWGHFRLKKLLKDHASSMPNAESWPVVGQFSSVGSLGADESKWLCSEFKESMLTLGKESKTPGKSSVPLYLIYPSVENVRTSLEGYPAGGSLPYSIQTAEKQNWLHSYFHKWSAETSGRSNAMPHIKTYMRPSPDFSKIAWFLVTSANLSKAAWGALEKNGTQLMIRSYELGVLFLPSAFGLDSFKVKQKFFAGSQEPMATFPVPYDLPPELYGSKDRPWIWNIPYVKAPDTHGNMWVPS
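Enzyme-compound mixtures sat 15 min at room temperature, followed by a 5 min reaction with 15 nM final substrate and 10 min with AlphaScreen beads. Recombinant human Tdp1 was used at 1 nM final.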
IL1B secr inh: inhibitors of inflammasome signaling (IL-1 beta secretion); AID 743279; activity change, % at 57.5 µM; hit rate 4.7% among 360,000; THP-1 LPS/ATP IL-1B secretion, AlphaLISA, 16 h; active compounds read low; in the data active means activity change below about -50%; inconclusive means mostly about -30% to -49%; further: on the % scale 0 is the no-effect control and ±100 the full control effect
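Secreted IL-1B measured by AlphaLISA bead assay after 16 h compound exposure of THP-1 cells; compounds (final up to 57.5 uM) added 1 h before LPS (250 ng/mL) and ATP (1.25 mM) stimulation; lower signal means less secretion.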
TGFb inhibitor: TGF-b pathway inhibition. HepG2 CAGA-GFP TGF-b/SMAD3 reporter, GFP fluorescence, 18 h; TGF-beta stimulated, 500 pg/mL final. Potency, µM (series often up to 46.1 µM), for inactives: at the highest dose activity, negative = inhibition, usual class: inhibitors. hit rate 1.2% among 410,000; further: potency means the concentration at half of the fitted maximal effect; on the % scale 0 is the no-effect control and ±100 the full control effect; nearly all actives have a fitted effect of over 65% in size
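First, reporter cells (HEPG2 CAGA-GFP) rested 2 h at 37 degrees C. Next, compounds were pinned in and TGF-beta added to 500 pg/mL final. After 18 h, GFP was imaged per cell and summed per well.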
Active calls of the source: *; ? = inconclusive; . = not tested or not shown; [ ] = dose if it differs, or a comment. The list is not random: actives were taken first. Their share in the collection is about 18%. Unless noted, the call rests on the fitted dose curve; in most records, active means well fitted curve in the direction sought with a large enough effect; inconclusive means small, poorly fitted or top-dose-only effect, or another doubt; inactive means no such curve, though single readings can be large; an effect the other way counts as inactive or inconclusive.

SMILES	DT40 TDP1 no CPT	DT40 TDP1 CPT	HepG2 tox	TDP1 block	IL1B secr inh	TGFb inhibitor
Clc1ccc(CN2CCN(c3ncnc4scc(-c5cccs5)c34)CC2)cc1	16.4µM*	13µM*	-24.0%	3.0%	-15.8	?
CCNc1nc(NC(C)(C)C)nc(Oc2ccc(=O)n(-c3ccccc3)n2)n1	20.6µM*	16.4µM*	12.8%	8.2%	17.1	?
Cc1ccc(S(=O)(=O)NC(=O)c2cccc(N(C)C)c2)cc1	2.6%	3.5%	3.0%	0.3%	-6.5	10.3%
CN(C)CCNC(=O)/C(=C/c1ccc(-c2cccc([N+](=O)[O-])c2)o1)NC(=O)c1ccccc1	?	?	-3.4%	-3.2%	?	-6.7%
O=C(COc1coc(CN2CCN(c3ccccc3F)CC2)cc1=O)NC1CCCC1	?	-3.6%	2.7%	-1.4%	26.0	-17.0%
Cc1nc(SCC(=O)N(C)Cc2ccco2)c2c(C)c(C)sc2n1	?	16.4µM*	-21.5%	3.2%	-5.3	?
COCCN1C=C(C(=O)OC)C(c2ccccc2C(F)(F)F)C(C(=O)OC)=C1	?	?	18.1%	-1.0%	-6.1	-13.3%
O=C(CCS(=O)(=O)c1ccc(Cl)cc1)N1CCN(c2ccc(F)cc2)CC1	18.4µM*	14.6µM*	-9.2%	-0.6%[56.1 µM]	-20.9	-27.4%
CC1C(=O)N2CCCc3cc(S(=O)(=O)NCCc4ccccc4)cc1c32 (stereo unspecified)	-26.7%	?	3.0%	3.0%	8.7	-13.0%
CCC(=O)N1CCN(c2nc(CC)nc3sc4c(c23)CCCC4)CC1	?	-26.9%	-16.8%	3.1%	-22.6	-4.9%
COc1ccccc1Nc1nc(N)nc(CN2CCN(c3ccccc3F)CC2)n1	-16.6%	?	-26.7%	10.3%	0.0	6.0%
C=CC[C@H]1CC(Cc2ccccc2)=C[C@H](CC=C)N1	18.4µM*	16.4µM*	-38.5%	4.3%	-75.1*	-6.1%
CN(Cc1ccccc1)C(=O)c1cc2c(s1)-c1ccc(Cl)cc1SC2	23.1µM*	?	-31.2%	-12.7%	.	?
NC(=O)NN=C1CCN2CCCc3cccc1c32	-9.5%	-9.1%	-17.3%	.	-1.1	-10.6%
O=C(NC(NNc1ccc([N+](=O)[O-])cc1)(C(F)(F)F)C(F)(F)F)c1ccc(Cl)cc1	29.1µM*	?	-4.8%	3.9%	?	?
COc1ccc(CN(C(=O)Cc2cccs2)C(C(=O)NC2CCCC2)c2ccncc2)cc1 (stereo unspecified)	?	?	1.0%	2.1%	-3.5	-20.1%
CN(Cc1ccccc1)C(=O)c1cn(C)c2ccc(S(=O)(=O)N3CCCC3)cc2c1=O	19.4%	9.5%	-0.1%	3.3%	11.3	5.9%
CN=c1sc2ccccc2n1CC(O)COc1ccccc1 (stereo unspecified)	18.4µM*	?	-18.7%	4.2%	0.0	0.0%
COc1cc2cnc(-c3ccccc3)c(-c3ccc([N+](=O)[O-])cc3)c2cc1OC	?	?	-9.2%	5.0%	-9.7	-4.5%
Cc1cc(C)c(S(=O)(=O)N2CCCOC2CNC(=O)C(=O)NCc2ccccn2)c(C)c1 (stereo unspecified)	-2.7%	4.5%	1.8%	5.0%	1.7	?
CCCC(NC(=O)c1ccc(Br)o1)c1nc2ccccc2[nH]1 (stereo unspecified)	?	16.4µM*	-10.9%	-0.1%	-9.2	-7.6%
Cn1c(CN2CCCCC2)nc2cc(NS(=O)(=O)c3ccc(Cl)cc3)ccc21	-21.9%	?	-10.0%	6.8%	-15.6	-11.0%
Cc1c(O)nc(SC2CC(=O)N(c3cc(Cl)cc(Cl)c3)C2=O)[nH]c1=O (stereo unspecified)	-5.7%	12.1%	13.3%	.	11.2	25.7%
COc1ccc(Cl)cc1S(=O)(=O)N1CCN(C(=O)c2cc(-c3ccc(Br)cc3)n[nH]2)CC1	9.2µM*	11.6µM*	-1.4%	5.0%	.	8.91µM*
COc1cccc(NC(=O)CCc2nc3c(C)nn(-c4ccc(C)cc4)c3n(C)c2=O)c1	-7.7%	-0.7%	2.7%	-1.2%	.	-6.0%
SMILES	DT40 TDP1 no CPT	DT40 TDP1 CPT	HepG2 tox	TDP1 block	IL1B secr inh	TGFb inhibitor
O=C(Nc1ccc(S(=O)(=O)N2CCOCC2)cc1)c1ccc(Cl)c([N+](=O)[O-])c1	13µM*	13µM*	-1.5%	.	-96.1*	-4.3%
Cc1ccc(S(=O)(=O)c2nc(Nc3ccccc3C#N)sc2Cl)cc1	2.59µM*	?	-7.1%	7.9%	9.2	0.0%
Cc1ccc(S(=O)(=O)CCC(=O)N2CCN(c3ccc(Cl)cc3)CC2)cc1	20.6µM*	13µM*	-17.0%	2.7%	0.0	-4.1%
Cc1cccc(C)c1NC(=O)CN1CCN(c2ccc(C(F)(F)F)cn2)CC1	11.6µM*	14.6µM*	-22.8%	.	6.0	?
CCOC(=O)C1=C(C)Nc2sc(C(=O)c3ccc(C)cc3)c(N)c2C1c1ccc(C(=O)OC)cc1 (stereo unspecified)	?	?	14.5%	5.5%	-29.1	5.8%
Cc1cccc(C(=O)Nc2ccccc2OCc2cc(=O)n3c(C)csc3n2)c1	-3.1%	-0.3%	1.2%	6.4%	.	-9.9%
CSCC[C@H](C=O)NC(=O)[C@H](CC(C)C)NC(=O)[C@H](CC(C)C)NC(C)=O	15µM*	18.8µM*	.	5.7%[56.1 µM]	.	.
Cc1cccc(N2CCN(C(=O)c3ccccc3SCC(=O)N3CCCC3)CC2)c1C	13µM*	9.2µM*	-19.0%	3.6%[56.1 µM]	0.0	?
COc1ccc(CNC(=O)c2ccc(N3CCC4(CC3)CC(c3ccc(Cl)cc3)=NO4)c(NC(=O)c3ccccc3)c2)cc1	-15.2%	-11.6%	1.7%	.	-1.9	-23.5%
CC1(C)c2ccccc2N2CCC(=O)NC21/C=C/c1ccco1 (stereo unspecified)	?	-4.4%	6.0%	0.0%	1.7	0.8%
O=C(CSc1nc2ccccc2c(=O)n1Cc1ccco1)NCc1ccccc1	-8.7%	-26.0%	-8.7%	.	9.3	0.2%
COc1ccc(S(=O)(=O)Nc2ccc3oc4c(c3c2)C(=O)CC(C)(C)C4)cc1	.	.	-7.4%	.	.	0.8%
Cc1cc(C(=O)COC(=O)c2ccc(N)c([N+](=O)[O-])c2)c(C)n1Cc1ccc2c(c1)OCO2	?	?	0.7%	.	13.4	10.7%
COc1cc(NC(=O)c2cccc([N+](=O)[O-])c2)ccc1NC(=O)c1cc2ccccc2o1	8.2µM*	?	-34.3%	.	-0.9	-6.8%
COc1cc(/C=N/Nc2ccc(C(F)(F)F)cn2)cc(OC)c1O	18.4µM*	?	-10.7%	0.0%	-13.0	?
